# Test results reported in the supplement of paper PMC13380429.
# A number with no mark means an inactive call.
# Tested on: Vero E6 infected with SARS-CoV-2
# Experiment: inhibition of SARS-CoV-2 cytopathic effect; higher = more antiviral protection, active = above 15
# Details: 48 h
Compound,inhibition of SARS-CoV-2 cytopathic effect (1 nM),inhibition of SARS-CoV-2 cytopathic effect (8.33 nM),inhibition of SARS-CoV-2 cytopathic effect (100 nM),inhibition of SARS-CoV-2 cytopathic effect (833.33 nM),inhibition of SARS-CoV-2 cytopathic effect (10000 nM)
Cc1sc(C)c(C(=O)NC2(c3ccc(C(=O)O)cc3)CC2)c1Cc1ccc(C(F)(F)F)cc1,-1.32%,-0.56%,-0.49%,-1.38%,1.12%
CN1CCC(c2c[nH]c3ccc(O)cc23)CC1,-0.56%,2.91%,0.58%,3.92%,-0.8%
CCCCc1nn(-c2ccccc2C(F)(F)F)c(=O)n1Cc1ccc(-c2ccccc2S(=O)(=O)NC(=O)c2sccc2C)cc1,0.19%,-0.03%,2.56%,-2.77%,-1.65%
CO[C@H](C(=O)[C@@H](O)[C@@H](C)O)[C@@H]1Cc2cc3cc(O[C@H]4C[C@@H](O[C@H]5C[C@@H](O)[C@H](O)[C@@H](C)O5)[C@@H](O)[C@@H](C)O4)c(C)c(O)c3c(O)c2C(=O)[C@H]1O[C@H]1C[C@@H](O[C@H]2C[C@@H](O[C@H]3C[C@](C)(O)[C@H](O)[C@@H](C)O3)[C@H](O)[C@@H](C)O2)[C@H](O)[C@@H](C)O1 [plicamycin],2.66%,3.18%,3.85%,-3.43%,-7.42%
CC(C)[C@@H](C)/C=C/[C@@H](C)[C@H]1CC[C@H]2C3=CC=C4C[C@@H](O)CC[C@]4(C)[C@H]3CC[C@]12C [ergosterol],-3.22%,1.48%,0.86%,2.74%,2.85%
CS(=O)(=O)c1ccc([C@@H](O)[C@@H](CF)NC(=O)C(Cl)Cl)cc1 [florfenicol],-5.27%,-3.73%,-3.16%,0.63%,-0.52%
CC(C)CNc1nc(-c2cccc3ncccc23)cn2c(-c3ccc(C(=O)NC4CC4)cc3)cnc12,-3.61%,-1.58%,1.09%,-6.07%,-3.69%
O=C(NC(O)C(Cl)(Cl)Cl)NC(O)C(Cl)(Cl)Cl (stereo not given) [dicloralurea],-4.23%,-2.71%,-0.82%,-3.4%,-4.69%
COc1cc(Nc2ncc(F)c(Nc3ccc4c(n3)NC(=O)C(C)(C)O4)n2)cc(OC)c1OC,-3.02%,-0.43%,-2.04%,-4.61%,-4.19%
CC(=O)NCCCCCC(=O)O [acexamic-acid],1.78%,1.59%,0.61%,0.94%,0.09%
CC=CC1=C(C(=O)O)N2C(=O)[C@@H](NC(=O)[C@H](N)c3ccc(O)cc3)[C@H]2SC1 (mixture of isomers) [cefprozil],-0.42%,0.76%,2.16%,-0.77%,8.62%
CC(C)Oc1ccc(-c2nc(-c3cccc4c3CC[C@@H]4NCCO)no2)cc1C#N [ozanimod],-1.23%,-0.27%,2.87%,0.63%,59.2% (active)
CCCS(=O)(=O)Nc1ccc(F)c(C(=O)c2c[nH]c3ncc(Cl)cc23)c1F,0.68%,0.41%,-0.45%,2.16%,1.71%
CCCC[C@H]1OC(=O)c2ccccc21 [butylphthalide],-2.11%,-2.6%,-0.12%,1.5%,0.31%
CCCCN(CC)c1nc(C)nc2c1c(C)c(C)n2-c1c(C)cc(C)cc1C [antalarmin],-0.13%,-2.86%,1.21%,-0.62%,2%
CC(=O)Oc1cc(C(F)(F)F)ccc1C(=O)O [triflusal],-0.9%,-0.53%,-1.38%,0.3%,4.74%
COC(=O)[C@@H](N)CS [mecysteine],2.04%,-0.66%,-0.44%,2.25%,2.07%
Oc1ccc2c3c1O[C@H]1c4[nH]c5ccccc5c4C[C@@]4(O)[C@@H](C2)N(CC2CC2)CC[C@]314 [naltrindole],1.74%,3.59%,1.09%,0.82%,-3.58%
Cc1cc2nc3c(=O)[nH]c(=O)nc-3n(C[C@H](O)[C@H](O)[C@H](O)COP(=O)(O)O)c2cc1C [riboflavin-5-phosphate-sodium],0.5%,3.45%,-0.48%,1.47%,0.24%
